# Experimental data reported in ChEMBL document CHEMBL3988442, “University of Dundee, Small-Polar-MMV Screening Library” (2021).
# Out of some 66,000 compounds screened, about 960 (1.5%) showed an effect of 50% or more. The sample holds strong results, similar compounds and a random draw of the others, so the mix is not that of the screen.
# System: Trypanosoma brucei
# Assay: Trypanosoma brucei 72 hour study
# Format: functional, organism-based
# Parameters: scale not given: in the data most compounds retested in dose-response had high values
compound,measurement,setting,value
CC(C)C[C@H](N)COc1cccc(F)c1Oc1ccc(Cl)cc1,Percent Effect,"30.3 µM, […]",100.5%
NCc1ccc(Oc2cccc(Cl)c2Cl)cc1,Percent Effect,"30 µM, 30.03 µM",-54.14%
CC(CNS(N)(=O)=O)Oc1cccc(Cl)c1 (centres undefined),Percent Effect,"30 µM, 30.03 µM",-29.05%
CC(C)C[C@H](N)COc1cccc(F)c1Oc1cccc(Cl)c1,Percent Effect,"30.3 µM, […]",99.87%
CNCc1cc(F)ccc1Oc1ccc(Cl)cc1,Percent Effect,"30.3 µM, […]",-18.58%
CC(CNS(C)(=O)=O)Oc1cccc(Cl)c1 (centres undefined),Percent Effect,"30 µM, 30.03 µM",-19.79%
CC(C)C[C@H](N)COc1cccc(F)c1Oc1ccccc1,Percent Effect,"30.3 µM, […]",100.2%
COc1ccccc1C(N)CC(C)C (centres undefined),Percent Effect,"30 µM, 30.03 µM",-12.31%
CC(C)COc1ccccc1C(N)CC(C)C (centres undefined),Percent Effect,"30 µM, 30.03 µM",-18.48%
Cc1ccc(NC2CCN(C(=O)CCc3ccncc3)CC2)nn1,Percent Effect,"30.3 µM, […]",5.448%
same,Percent Effect,"10 mM, 10 mM as filed; unlikely as a test dose",-59.85%
CC(CNCc1ccc2c(c1)n(C)c(=O)n2C)Oc1ccccn1.Cl (centres undefined),Percent Effect,"30 µM, 30.03 µM",-26.55%
CCn1nc(C)c2ccn(CC(=O)NC3CC3)c(=O)c21,Percent Effect,"30 µM, 30.03 µM",-19.49%
c1ccc(-c2nc(CNCCn3cccn3)cs2)nc1,Percent Effect,"30.3 µM, […]",-32.04%
CCn1ncc(CN2CCCC(n3c(=O)oc4ccccc43)C2)c1C.Cl (centres undefined),Percent Effect,"30.3 µM, […]",17.06%
CCc1ccc(C(=O)Nc2ccc3c(c2)N(C)CCN(C)C3)o1,Percent Effect,"30 µM, 30.03 µM",-2.445%
CCN1CCOCC2(CCCN(C(=O)c3ccccc3F)C2)C1.O=C(O)C(F)(F)F (centres undefined),Percent Effect,"30.3 µM, […]",-73.72%
CO[C@H]1CC[C@H]2[C@H]1OCCN2Cc1ccc(F)c(F)c1.O=C(O)C(F)(F)F,Percent Effect,"30.3 µM, […]",-36.53%
CCN1CC2(CC1=O)CN(Cc1cnn(C)c1)CCN(C(=O)N(C)C)C2.O=C(O)C(F)(F)F (centres undefined),Percent Effect,"30 µM, 30.03 µM",-27.29%
CC(=O)NCC1CCN(C(=O)c2c(C)[nH]c3ccc(Cl)cc23)CC1,Percent Effect,"30.3 µM, […]",4.898%
C[C@@H](CO)Nc1nccc(-c2cnc3sc(Cl)cn3c2=O)n1,Percent Effect,"30.3 µM, […]",8.201%
CCc1nc(C)c(C(=O)NCC2COc3cc(OC)ccc3C2)o1 (centres undefined),Percent Effect,"30 µM, 30.03 µM",22.43%
O=C1CCCCN1CCc1nc(-c2cccnn2)no1,Percent Effect,"30 µM, 30.03 µM",-7.651%
CC(C)CNC(=O)[C@H]1C[C@@H]2CN(C(=O)NCCc3ccccc3)C[C@H]1O2,Percent Effect,"30 µM, 30.03 µM",5.175%
O=S1(=O)CCC(S(=O)(=O)c2cccc(S(=O)(=O)N3CCOCC3)c2)C1 (centres undefined),Percent Effect,"30 µM, 30.03 µM",-4.748%
Fc1ccccc1CN1CCC[C@@H](Cn2nnc(-c3cccs3)n2)C1,Percent Effect,"30.3 µM, […]",-5.522%
Fc1ccccc1CN1CCC[C@H](Cn2nnc(-c3cccs3)n2)C1,Percent Effect,"30.3 µM, […]",82.08%
Fc1cccc(CN2CCC[C@H](Cn3nnc(-c4ccccn4)n3)C2)c1,Percent Effect,"30.3 µM, […]",-22.29%
COc1cccc(CN2CCCC3(CCN(C(=O)N4CCCC4)C3)C2)c1.O=C(O)C(F)(F)F (centres undefined),Percent Effect,"30.3 µM, […]",-29.29%
COCCC1(C(=O)O)CCCN(C(=O)c2cc(Cl)ccc2F)C1 (centres undefined),Percent Effect,"30.3 µM, […]",-11.98%
COc1ccc(-n2cnnc2SCC(=O)N(C)C(C)C)cn1,Percent Effect,"30 µM, 30.03 µM",19.1%
CCC(C)Sc1nncn1-c1ccc(OC)nc1 (centres undefined),Percent Effect,"30 µM, 30.03 µM",74.74%
COc1ccc(-n2cnnc2SCC(=O)NC(C)C)cn1,Percent Effect,"30 µM, 30.03 µM",21.81%
CCOC(=O)[C@]12CCCN(Cc3cccs3)C[C@H]1CN(C(C)=O)C2.O=C(O)C(F)(F)F,Percent Effect,"30.3 µM, […]",-10.51%
Cn1cc(N2Cc3nc(N4CCOCC4)ncc3C2=O)cn1,Percent Effect,"30.3 µM, […]",-24.66%
Cc1cc(C)n(-c2ccc(CNCc3ccc(C)o3)cn2)n1,Percent Effect,"30.3 µM, […]",8.783%
Cc1cc(C)n(-c2ccc(CNCc3ccc(F)c(F)c3)cn2)n1,Percent Effect,"30.3 µM, […]",53.31%
Cc1cc(C)n(-c2ccc(CNCc3cccc(C#N)c3)cn2)n1,Percent Effect,"30.3 µM, […]",62.16%
Cc1cc(C)n(-c2ccc(CNCc3ccc(OC(C)C)cc3)cn2)n1,Percent Effect,"30 µM, 30.03 µM",-15.45%
COc1ccc(C)cc1CNCc1ccc(-n2nc(C)cc2C)nc1,Percent Effect,"30 µM, 30.03 µM",-31.15%
Cc1ccc(CNCc2ccc(-n3nc(C)cc3C)nc2)cc1,Percent Effect,"30 µM, 30.03 µM",-12.87%
COc1cc(CNCc2ccc(-n3nc(C)cc3C)nc2)cc(OC)c1,Percent Effect,"30.3 µM, […]",5.745%
CNC(=O)COc1ccc(CNCc2ccc(F)cc2F)cc1,Percent Effect,"30 µM, 30.03 µM",4.908%
Cc1cc(C)n(-c2ccc(CNCc3ccc(F)cc3F)cn2)n1,Percent Effect,"30.3 µM, […]",61.76%
CCn1cc(-c2c(C)c(C3CCOC(C)(C)C3)nc(N)c2C#N)cn1 (centres undefined),Percent Effect,"30 µM, 30.03 µM",-13.96%
Cc1ccc(C(=O)N2CCC3(CC2)CCN(Cc2ccccn2)C3=O)o1.O=C(O)C(F)(F)F,Percent Effect,"30 µM, 30.03 µM",-16.24%
CCOCC(=O)N1CCOCC2(CCN(c3ncccn3)C2)C1.O=C(O)C(F)(F)F (centres undefined),Percent Effect,"30.3 µM, […]",-43.52%
Cc1cc(NC(=O)N(CCO)Cc2ccsc2)no1,Percent Effect,"30.3 µM, […]",3.821%
Cc1nc(CN2CC[C@@H]3O[C@@H](C(=O)N4CCOCC4)C[C@@H]32)cs1.O=C(O)C(F)(F)F,Percent Effect,"30.3 µM, […]",-22.53%
